Screening data from PubChem BioAssay.
HIF-2a inh = HIF-2a inhibition; 786-0 RCC cells HIF-2a reporter, luciferase luminescence, overnight; inhibition, % at 18.8 µM; 0.72% of 360,000 active; AID 624352;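 active means inhibition of the luminescence signal of 40% or more relative to plate controls, in a single-dose primary screen at 18.75 µM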
CF NFkB block = inhibitors of cystic fibrosis induced NF-kB; inhibition, % at 5 µM; KKLEB NF-kB-GFP reporter, PAF-induced, GFP fluorescence overnight; 0.86% of 360,000 active;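 active means at least 50% inhibition at 5 µM, scaled per plate between neutral and stimulator controls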;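 further: PAF is a Pseudomonas aeruginosa culture filtrate used as stimulus; plate controls were PAF-stimulated DMSO wells for no effect and unstimulated DMSO wells for full effect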
Peg3 promoter = reduces Peg3 promoter-driven luciferase expression in HeLa. HeLa PEG-Prom luciferase reporter, luminescence, overnight. inhibition, % at 20 µM. 1.7% of 360,000 active;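 active means inhibition of at least 50% at 20 µM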
MITF TRPM1 inh = inhibitors of MITF-driven TRPM1 promoter in melanoma cells. SK-MEL-5 TRPM1 promoter luciferase, 24 h. inhibition, % at 12.5 µM. 0.83% of 330,000 active. AID 488899;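 active means mean inhibition across replicates of 60% or more, whatever share of single replicates reaches that level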
KKLEB tox = counter-screen for CF NF-kB inhibitors: cytotoxicity | AID 602141 | 0.36% of 360,000 active | activity change (cytotoxicity), % at 5 µM | KKLEB CF airway cells viability, ATPlite luminescence, overnight; stronger effect = lower value; cells stimulated with P. aeruginosa culture filtrate;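 active means corrected activity change at or below -50% at 5 µM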
ABHD5 PLIN5 PPI = inhibitors of human ABHD5-perilipin-5 interaction; Q00G26+Q8WTS1; Split G. princeps luciferase complementation, luminescence, 4 h; inhibition, % at 4 µM; 0.78% of 360,000 active;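 active means inhibition above the mean inhibition across every tested compound plus 3 SD, cut at about 22% in these data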;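 further: 0% = DMSO only wells and the 100% control is not disclosed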
Target sequence (Q00G26 whole entry, looked up): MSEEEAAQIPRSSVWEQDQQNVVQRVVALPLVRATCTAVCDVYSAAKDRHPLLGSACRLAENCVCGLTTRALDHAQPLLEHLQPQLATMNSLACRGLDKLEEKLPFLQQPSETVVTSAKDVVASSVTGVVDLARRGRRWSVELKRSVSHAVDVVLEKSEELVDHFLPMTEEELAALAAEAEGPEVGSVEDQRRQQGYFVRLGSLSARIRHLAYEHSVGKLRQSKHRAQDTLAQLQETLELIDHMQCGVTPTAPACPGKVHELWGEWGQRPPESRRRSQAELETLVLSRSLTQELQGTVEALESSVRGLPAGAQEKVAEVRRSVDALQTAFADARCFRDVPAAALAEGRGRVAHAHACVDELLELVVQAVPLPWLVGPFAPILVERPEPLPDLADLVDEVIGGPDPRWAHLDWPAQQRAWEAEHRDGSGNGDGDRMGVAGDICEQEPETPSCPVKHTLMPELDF
Target sequence (Q8WTS1 whole entry, looked up): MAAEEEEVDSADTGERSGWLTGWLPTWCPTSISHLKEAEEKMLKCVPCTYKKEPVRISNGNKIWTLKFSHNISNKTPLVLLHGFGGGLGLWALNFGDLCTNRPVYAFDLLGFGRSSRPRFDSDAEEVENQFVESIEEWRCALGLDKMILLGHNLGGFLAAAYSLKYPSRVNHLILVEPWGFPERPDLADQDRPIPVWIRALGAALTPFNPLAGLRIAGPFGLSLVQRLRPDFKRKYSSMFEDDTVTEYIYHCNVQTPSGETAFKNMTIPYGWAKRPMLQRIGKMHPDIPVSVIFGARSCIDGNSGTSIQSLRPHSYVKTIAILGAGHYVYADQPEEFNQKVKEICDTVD
Starred values were filed as active, the others as inactive; . = no result shown. Rows were chosen to be rich in hits. Some 3% of all compounds tested hit in one or more screens of this group.

SMILES	HIF-2a inh	CF NFkB block	Peg3 promoter	MITF TRPM1 inh	KKLEB tox	ABHD5 PLIN5 PPI
Cc1onc(-c2ccccc2Cl)c1C(=O)Nc1ccc(-c2cn3cccnc3n2)cc1	3.3	-9.8	94.2*	-13.1	0.0	10.2
Cn1c(NCCN2CCCC2)nc2cc(-c3ccccc3)sc2c1=O	-64.3	-40.8	-11.4	.	17.2	5.3
COc1ccc(-c2nc(SCC(=O)Nc3nccs3)c(-c3ccc(Cl)cc3)[nH]2)cc1	-2.2	10.4	52.1*	.	-16.4	-2.2
COc1ccc(CCN(C)C(=O)CSc2nc3ccccc3c(=O)n2CC2CCCO2)cc1OC (stereo unspecified)	6.6	3.9	-4.3	4.3	0.5	5.1
CN(c1ccccc1)c1ccc(/C=C(/CCC(=O)O)c2nc3ccccc3s2)cc1[N+](=O)[O-]	12.6	35.4	57.0*	10.8	-16.6	-2.0
O=S1(=O)CCO[C@H]2Cc3ccccc3[C@H]2N1Cc1ccccc1Br	7.5	-0.1	16.6	-4.9	-0.7	-5.5
Cn1c(=O)c2c(nc(N/N=C/c3ccc(OC(=O)c4ccco4)cc3)n2Cc2ccccc2)n(C)c1=O	4.0	-59.4	22.9	-0.9	8.4	-5.3
Cc1ccc2occ(/C=N/NC(N)=S)c(=O)c2c1	-30.3	-33.1	-52.4	-1.6	13.4	0.1
CC(Oc1cccc(Br)c1)C(=O)NNC(=O)c1ccccn1 (stereo unspecified)	1.7	-6.0	31.7	82.5*	-7.7	2.7
O=C1c2cc([N+](=O)[O-])cc3cc([N+](=O)[O-])cc(c23)C(=O)N1c1ccccn1	36.3	14.6	27.7	82.0*	-2.0	3.6
Oc1ccc(CCNc2c3ccccc3nc3ccccc23)cc1O	53.7*	-80.1	108.7*	72.0*	-26.2	-5.0
O=C1c2ccccc2C2(c3cc(C(F)(F)F)cc(C(F)(F)F)c3)NCCN12 (stereo unspecified)	21.4	10.5	6.2	-6.9	1.8	3.5
COc1ccc(C2Nc3ccccc3C(=O)N2Cc2ccco2)cc1COc1ccccc1F (stereo unspecified)	35.4	-0.9	-10.9	9.2	-6.8	23.1*
COc1ccc2nc(-c3cccc(N)c3)[nH]c2c1	-58.8	-19.6	-124.0	-58.9	1.9	-2.2
Cc1ccc(NC2=Nc3ccccc3N3C2=Nc2c(c(C)nn2-c2ccccc2)C3c2ccc(O)c(O)c2)cc1 (stereo unspecified)	14.5	-36.5	88.1*	12.8	16.2	3.7
COc1ccccc1-c1n[nH]nc1C1=CC(=O)C[C@H](c2ccc(F)cc2)C1	23.1	16.0	28.0	.	-4.5	-1.5
COc1cc(CNc2ccc(O)cc2)cc(Br)c1OCc1ccccc1	-10.7	-0.4	-11.2	-2.1	-4.8	-30.3
CCN1/C(=C/c2cc[n+](C)cc2)C=Cc2cc(C)ccc21	6.4	-46.1	60.6*	70.5*	1.1	-1.5
CN1CCN([C@@H]2CS(=O)(=O)N[C@H]2COCc2ccccc2)CC1	5.2	-7.0	5.2	.	4.4	-0.7
CN1CCN(C(=O)CCN2C(=O)/C(=C/c3cccc(Br)c3)SC2=S)CC1	7.6	28.4	76.9*	26.6	10.1	-9.6
NC(=O)C1(Nc2ccc(C(=O)O)cc2)CCCC1	3.3	28.1	-4.4	11.1	-21.1	-4.9
O=[N+]([O-])c1cc([N+](=O)[O-])c2cc3ccccc3nc2c1	14.9	84.2*	92.3*	53.5	-1.7	5.8
O=[N+]([O-])c1ccc(/C=[N+](\[O-])[C@@H]2CCCC[C@@H]2/[N+]([O-])=C/c2ccc([N+](=O)[O-])o2)o1	-2.7	-5.2	49.8	84.0*	-7.8	6.5
O=C(CCCSc1nnnn1-c1cccc2ccccc12)c1ccc(F)cc1	1.8	-1.4	6.6	-9.7	-0.6	-6.8
N#CCSc1nc2ccccc2c2nc3ccccc3n12	-4.3	41.7	39.9	76.6*	-45.6	2.4
SMILES	HIF-2a inh	CF NFkB block	Peg3 promoter	MITF TRPM1 inh	KKLEB tox	ABHD5 PLIN5 PPI
CCn1c(SCC#N)nc2ccccc2c1=O	11.7	0.1	13.9	5.8	-9.3	2.6
Cn1c(=O)c2cc(NC(=O)NCc3ccc(Cl)cc3Cl)ccc2n1Cc1ccc(F)cc1	-20.8	6.3	26.7	.	-16.1	2.4
CC(=O)Oc1ccc(C(=O)Nc2ccc(S(=O)(=O)NCC3CCCO3)cc2)cc1 (stereo unspecified)	26.2	14.9	3.9	9.4	2.6	-2.0
CCCCNC(=O)C1(C)CCCCN1C(=O)c1cncc(Br)c1 (stereo unspecified)	6.6	-3.5	2.7	.	10.2	-1.3
CC1(C)Cc2c(sc(NC(=O)c3ccc(C(=O)c4ccccc4)cc3)c2C(N)=O)C(C)(C)N1	24.6	44.9	82.9*	39.4	-33.1	16.5
CCc1ccc2nc(N(CCCN(C)C)C(=O)c3ccc(C(=O)c4ccccc4)cc3)sc2c1	-3.3	18.1	101.8*	-7.1	-20.6	12.9
COc1ccc(Nc2cc(C)nc(NCc3ccccc3)n2)cc1	-7.5	15.2	8.4	18.9	-12.4	22.2*
CCOc1ccc(-n2c(C)cc(C(=O)CCl)c2C)cc1	19.6	40.8	111.5*	69.4*	-26.9	4.0
COc1cc2c(-c3ccc(O)cc3)nc3c(c(C)nn3-c3ccccc3)c2cc1OC	20.6	-40.2	76.6*	13.1	-27.4	2.9
COc1ccccc1C(=O)NCC(=O)NNC(=O)C1COc2ccccc2O1 (stereo unspecified)	10.3	-15.8	1.1	6.9	13.6	-2.3
Cc1csc2nc(COC(=O)CNC(=O)c3ccc(Cl)cc3)cc(=O)n12	8.4	7.6	1.7	-5.3	1.2	8.3
COc1cc(CNCCO)cc(Br)c1OCc1ccccc1Cl	-12.5	2.2	40.7	-8.1	-2.5	9.4
O=C(Oc1c(CN2CCOCC2)cc(Cl)c2cccnc12)c1ccccc1	16.7	5.6	41.8	64.1*	1.7	2.3
N#Cc1ccc(NC(=O)Nc2cccc(C#N)c2)cc1	-51.0	3.4	28.4	-24.0	-5.8	-6.1
COc1cccc(C(=O)N2CCCC(Nc3ccc(C)c(C)c3)C2)c1 (stereo unspecified)	1.8	14.8	2.2	1.9	10.4	-1.9
CC(C)(C)n1nnnc1C(c1ccccc1)N1CCN(c2ncc(C(F)(F)F)cc2Cl)CC1 (stereo unspecified)	5.6	.	.	.	.	-10.2
COc1ccc(NC(=O)CSc2ncnc3c2sc2ccccc23)c(OC)c1	15.1	53.1*	44.8	-11.0	-55.4*	-5.6
COc1ccc(S(=O)(=O)N2CCCCC2)cc1NC(=O)CN(Cc1ccco1)Cc1ccco1	15.0	2.1	53.9*	31.7	15.7	1.4
O[C@H]1C[C@H](c2ccccc2)N(Cc2cccs2)C[C@@H]1n1cc(C2CC2)nn1	-127.0	8.2	-26.3	.	-16.6	8.6
NC(=O)N/N=C/c1ccc(N2CCOCC2)s1	-0.4	-18.4	52.3*	12.0	9.0	-10.0
Cn1c(NC2CCCCC2)cc(=O)n(C)c1=O	20.7	7.9	-4.2	10.7	6.0	-15.3
